Experimental data: PMC11062922 (Nature Chemical Biology, 2023)
Like-named read-outs stand apart in the source and are kept apart here.

Columns and labels:
PHKG2 = conditions: read-out: apparent Kd, n = 1
PKN1 = conditions: read-out: apparent Kd, n = 1

Substance: Lestaurtinib
- potency estimated from few doses (PHKG2; compound concentrations:100 nM and 1000 nM (sheet 'Lestaurtinib' of Supplementary Table 1),run:Lestaurtinib_02496_R2,Plate:MR013): 362 nM
- potency estimated from few doses (PHKG2; compound concentrations:100 nM and 1000 nM (sheet 'Lestaurtinib' of Supplementary Table 1),run:Lestaurtinib_02496_R3,Plate:MR013): 182 nM
- potency estimated from few doses (PHKG2; compound concentrations:100 nM and 1000 nM (sheet 'Lestaurtinib' of Supplementary Table 1),run:Lestaurtinib_02566_R1,Plate:MR014): 309 nM
- potency estimated from few doses (PHKG2; compound concentrations:100 nM and 1000 nM (sheet 'Lestaurtinib' of Supplementary Table 1),run:Lestaurtinib_02566_R2,Plate:MR014): 151 nM
- potency estimated from few doses (PHKG2; compound concentrations:100 nM and 1000 nM (sheet 'Lestaurtinib' of Supplementary Table 1),run:Lestaurtinib_02566_R3,Plate:MR014): 182 nM
- potency estimated from few doses (PHKG2; compound concentrations:100 nM and 1000 nM (sheet 'Lestaurtinib' of Supplementary Table 1),run:Lestaurtinib_02572_R1,Plate:MR015): 92 nM
- potency estimated from few doses (PHKG2; compound concentrations:100 nM and 1000 nM (sheet 'Lestaurtinib' of Supplementary Table 1),run:Lestaurtinib_02572_R2,Plate:MR015): 444 nM
- potency estimated from few doses (PHKG2; compound concentrations:100 nM and 1000 nM (sheet 'Lestaurtinib' of Supplementary Table 1),run:Lestaurtinib_02584_R1,Plate:MR017): 215 nM
- potency estimated from few doses (PHKG2; compound concentrations:100 nM and 1000 nM (sheet 'Lestaurtinib' of Supplementary Table 1),run:Lestaurtinib_02584_R2,Plate:MR017): 239 nM
- potency estimated from few doses (PHKG2; compound concentrations:100 nM and 1000 nM (sheet 'Lestaurtinib' of Supplementary Table 1),run:Lestaurtinib_02606_R1,Plate:MR019): 197 nM
- potency estimated from few doses (PHKG2; compound concentrations:100 nM and 1000 nM (sheet 'Lestaurtinib' of Supplementary Table 1),run:Lestaurtinib_02606_R2,Plate:MR019): 175 nM
- potency estimated from few doses (PHKG2; compound concentrations:100 nM and 1000 nM (sheet 'Lestaurtinib' of Supplementary Table 1),run:Lestaurtinib_02606_R3,Plate:MR019): 636 nM
- potency estimated from few doses (PHKG2; compound concentrations:100 nM and 1000 nM (sheet 'Lestaurtinib' of Supplementary Table 1),run:Lestaurtinib_02624_R1,Plate:MR020): 390 nM
- potency estimated from few doses (PHKG2; compound concentrations:100 nM and 1000 nM (sheet 'Lestaurtinib' of Supplementary Table 1),run:Lestaurtinib_02624_R3,Plate:MR020): 244 nM
- potency estimated from few doses (PHKG2; compound concentrations:100 nM and 1000 nM (sheet 'Lestaurtinib' of Supplementary Table 1),run:Lestaurtinib_02724_R1,Plate:MR021): 270 nM
- potency estimated from few doses (PHKG2; compound concentrations:100 nM and 1000 nM (sheet 'Lestaurtinib' of Supplementary Table 1),run:Lestaurtinib_02724_R2,Plate:MR021): 239 nM
- potency estimated from few doses (PHKG2; compound concentrations:100 nM and 1000 nM (sheet 'Lestaurtinib' of Supplementary Table 1),run:Lestaurtinib_02724_R3,Plate:MR021): 180 nM
- potency estimated from few doses (PHKG2; compound concentrations:100 nM and 1000 nM (sheet 'Lestaurtinib' of Supplementary Table 1),run:Lestaurtinib_02741_R1,Plate:MR023): 372 nM
- potency estimated from few doses (PHKG2; compound concentrations:100 nM and 1000 nM (sheet 'Lestaurtinib' of Supplementary Table 1),run:Lestaurtinib_02741_R2,Plate:MR023): 355 nM
- potency estimated from few doses (PHKG2; compound concentrations:100 nM and 1000 nM (sheet 'Lestaurtinib' of Supplementary Table 1),run:Lestaurtinib_02741_R3,Plate:MR023): 301 nM
- potency estimated from few doses (PHKG2; compound concentrations:100 nM and 1000 nM (sheet 'Lestaurtinib' of Supplementary Table 1),run:Lestaurtinib_02748_R1,Plate:MR024): 208 nM
- potency estimated from few doses (PHKG2; compound concentrations:100 nM and 1000 nM (sheet 'Lestaurtinib' of Supplementary Table 1),run:Lestaurtinib_02748_R3,Plate:MR024): 211 nM
- potency estimated from few doses (PHKG2; compound concentrations:100 nM and 1000 nM (sheet 'Lestaurtinib' of Supplementary Table 1),run:Lestaurtinib_02765_R1,Plate:MR026): 637 nM
- potency estimated from few doses (PHKG2; compound concentrations:100 nM and 1000 nM (sheet 'Lestaurtinib' of Supplementary Table 1),run:Lestaurtinib_02765_R2,Plate:MR026): 849 nM
- potency estimated from few doses (PHKG2; compound concentrations:100 nM and 1000 nM (sheet 'Lestaurtinib' of Supplementary Table 1),run:Lestaurtinib_02765_R3,Plate:MR026): 487 nM
- potency estimated from few doses (PHKG2; compound concentrations:100 nM and 1000 nM (sheet 'Lestaurtinib' of Supplementary Table 1),run:Lestaurtinib_02766_R1,Plate:MR027): 440 nM
- potency estimated from few doses (PHKG2; compound concentrations:100 nM and 1000 nM (sheet 'Lestaurtinib' of Supplementary Table 1),run:Lestaurtinib_02766_R2,Plate:MR027): 170 nM
- potency estimated from few doses (PHKG2; compound concentrations:100 nM and 1000 nM (sheet 'Lestaurtinib' of Supplementary Table 1),run:Lestaurtinib_02768_R1,Plate:MR028): 124 nM
- potency estimated from few doses (PHKG2; compound concentrations:100 nM and 1000 nM (sheet 'Lestaurtinib' of Supplementary Table 1),run:Lestaurtinib_02795_R1,Plate:MR022): 217 nM
- potency estimated from few doses (PHKG2; compound concentrations:100 nM and 1000 nM (sheet 'Lestaurtinib' of Supplementary Table 1),run:Lestaurtinib_02795_R3,Plate:MR022): 347 nM
- potency estimated from few doses (PHKG2; compound concentrations:100 nM and 1000 nM (sheet 'Lestaurtinib' of Supplementary Table 1),run:Lestaurtinib_02802_R2,Plate:MR029): 197 nM
- potency estimated from few doses (PHKG2; compound concentrations:100 nM and 1000 nM (sheet 'Lestaurtinib' of Supplementary Table 1),run:Lestaurtinib_02896_R3,Plate:MR030): 250 nM
- potency estimated from few doses (PHKG2; compound concentrations:100 nM and 1000 nM (sheet 'Lestaurtinib' of Supplementary Table 1),run:Lestaurtinib_03172_R1,Plate:MR031): 153 nM
- potency estimated from few doses (PHKG2; compound concentrations:100 nM and 1000 nM (sheet 'Lestaurtinib' of Supplementary Table 1),run:Lestaurtinib_03172_R3,Plate:MR031): 213 nM
- potency estimated from few doses (PHKG2; compound concentrations:100 nM and 1000 nM (sheet 'Lestaurtinib' of Supplementary Table 1),run:Lestaurtinib_03252_R1,Plate:MR032): 635 nM
- potency estimated from few doses (PHKG2; compound concentrations:100 nM and 1000 nM (sheet 'Lestaurtinib' of Supplementary Table 1),run:Lestaurtinib_03252_R2,Plate:MR032): 91.1 nM
- potency estimated from few doses (PHKG2; compound concentrations:100 nM and 1000 nM (sheet 'Lestaurtinib' of Supplementary Table 1),run:Lestaurtinib_03260_R1,Plate:MR033): 321 nM
- potency estimated from few doses (PHKG2; compound concentrations:100 nM and 1000 nM (sheet 'Lestaurtinib' of Supplementary Table 1),run:Lestaurtinib_03260_R2,Plate:MR033): 323 nM
- potency estimated from few doses (PHKG2; compound concentrations:100 nM and 1000 nM (sheet 'Lestaurtinib' of Supplementary Table 1),run:Lestaurtinib_03260_R3,Plate:MR033): 212 nM
- potency estimated from few doses (PKN1; compound concentrations:100 nM and 1000 nM (sheet 'Lestaurtinib' of Supplementary Table 1),run:Lestaurtinib_02339_R1,Plate:MR001): 424 nM
- potency estimated from few doses (PKN1; compound concentrations:100 nM and 1000 nM (sheet 'Lestaurtinib' of Supplementary Table 1),run:Lestaurtinib_02339_R2,Plate:MR001): 316 nM
- potency estimated from few doses (PKN1; compound concentrations:100 nM and 1000 nM (sheet 'Lestaurtinib' of Supplementary Table 1),run:Lestaurtinib_02364_R1,Plate:MR002): 497 nM
